Assay [1] can be described thus: qHTS assay to test for compound auto fluorescence at 535 nm (green) in HEK293 cells (AID 720680). (qHTS replaces the single test concentration by a dilution series.)
Assay [2] is described as follows: qHTS assay to test for compound auto fluorescence at 460 nm (blue) in HEK293 cell free culture (AID 720681). In short, it runs like this:
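Compounds were added to cell-free DMEM with 10% FBS and fluorescence read directly. The blue channel used 405 nm excitation and 460 nm emission, with triamterene as the reference fluorophore.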

Assay [3] in a line: qHTS assay to test for compound auto fluorescence at 535 nm (green) in HEK293 cell free culture (AID 720682). In short, it runs like this:
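Intrinsic compound fluorescence is measured in culture medium containing 10% FBS, with excitation at 485 nm and detection at 535 nm, referenced to fluorescein.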

The nature of assay [4]: qHTS assay to test for compound auto fluorescence at 590 nm (red) in HEK293 cell free culture (AID 720683). In short, it runs like this: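 Cell-free wells of DMEM with 10% FBS received compound, and intrinsic fluorescence was read at excitation/emission 540/590 nm. Values expressed as equivalence to Rose Bengal sodium.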
The nature of assay [5]: qHTS assay to test for compound auto fluorescence at 590 nm (red) in HepG2 cell free culture (AID 720684). A digest of the protocol:
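Auto fluorescence equivalency versus Rose Bengal sodium, red channel Ex/Em 540/590 nm; compounds in cell-free MEM/10% FBS; DMSO vehicle control.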

Assay [6] in a line: qHTS assay to test for compound auto fluorescence at 460 nm (blue) in HepG2 cell free culture (AID 720685). In short, it runs like this:
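Cell-free plates of MEM plus 10% FBS received 23 nL compound or DMSO vehicle; blue-channel (405/460 nm) intensity scored against triamterene as reference fluorophore.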

Assay [7] is described as follows: qHTS assay to test for compound auto fluorescence at 535 nm (green) in HepG2 cell free culture (AID 720686).
A short description of assay [8]: qHTS assay to test for compound auto fluorescence at 460 nm (blue) in HepG2 cells (AID 720687). In short, it runs like this:
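HepG2 cells in MEM with 10% FBS, attached overnight at 37 C, were exposed to compound or DMSO for 1 hr at 37 C, 5% CO2. Blue fluorescence was read at 405/460 nm, with triamterene as reference fluorophore.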

Assay [9] in a line: qHTS assay to identify small molecule antagonists of the glucocorticoid receptor (GR) signaling pathway - cell viability counter screen (AID 720693). Further: nearly all actives have a fitted effect of over 55% in size.
A short description of assay [10]: qHTS assay for identifying genotoxic compounds that show differential cytotoxicity against isogenic chicken DT40 cell lines with known DNA damage response pathways - Rev3 mutant cell line (AID 743014). Further: nearly all actives have a fitted effect of over 55% in size. Further: potency means the concentration at half of the fitted maximal effect.
Assay [11] can be described thus: qHTS assay for identifying genotoxic compounds that show differential cytotoxicity against isogenic chicken DT40 cell lines with known DNA damage response pathways - Rad54/Ku70 mutant cell line (AID 743015). Further: nearly all actives have a fitted effect of over 60% in size. Further: potency means the concentration at half of the fitted maximal effect.
Assay [12] is described as follows: qHTS assay to identify small molecule antagonists of the androgen receptor (AR) signaling pathway - cell viability counter screen (AID 743033; further: nearly all actives have a fitted effect of over 45% in size; further: potency means the concentration at half of the fitted maximal effect).
Assay [13] concerns the target Glucocorticoid receptor (Homo sapiens) (UniProt P04150). Put plainly: qHTS assay to identify small molecule agonists of the glucocorticoid receptor (GR) signaling pathway (AID 720691; active means well fitted activation curve with a large enough effect in the signal ratio in the repeat runs, not every such curve was filed as active; the % refers to the signal ratio; further: potency means the concentration at half of the fitted maximal effect). A digest of the protocol: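 Cells: GR-bla HeLa, endogenous GR with stably integrated GRE-beta-lactamase reporter. Treatment 18 h, 37 C, compounds delivered in DMSO. Detection via LiveBLAzer B/G FRET substrate, 2 h RT, fluorescence intensity.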

Assay [14] shares this target. Briefly: qHTS assay to identify small molecule antagonists of the glucocorticoid receptor (GR) signaling pathway (AID 720692; active means well fitted inhibition curve with a large enough effect in the signal ratio in the repeat runs, not every such curve was filed as active; the % refers to the signal ratio). In short, it runs like this: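 Quantitative HTS in antagonist format: HeLa cells expressing endogenous GR and a stably integrated GRE-bla reporter, stimulated with 5 nM dexamethasone (final) alongside test compounds for 18 h.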
Assay [15] is described as follows: qHTS assay for identifying genotoxic compounds that show differential cytotoxicity against isogenic chicken DT40 cell lines with known DNA damage response pathways - wild type cell line (AID 743012). Further: nearly all actives have a fitted effect of over 60% in size. Further: potency means the concentration at half of the fitted maximal effect. In short, it runs like this:
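Luminescent ATP viability signal (CellTiter-Glo, 30 min RT) recorded after wild type DT40 cells were incubated with compounds for 40 h at 37 C/5% CO2.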

The target of assay [16] is Androgen receptor (Homo sapiens) (UniProt P10275). Put plainly: qHTS assay to identify small molecule antagonists of the androgen receptor (AR) signaling pathway (AID 743035; active means well fitted inhibition curve with a large enough effect in the signal ratio in the repeat runs, not every such curve was filed as active; the % refers to the signal ratio). A digest of the protocol: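 Quantitative HTS of the Tox21 10K library used HEK293 AR-UAS-bla cells stimulated with R1881 alongside compound for 16 h at 37C, followed by beta-lactamase FRET detection (LiveBLAzer B/G, 2 h, RT).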
Sequence of Androgen receptor (Homo sapiens) (P10275 whole entry, looked up): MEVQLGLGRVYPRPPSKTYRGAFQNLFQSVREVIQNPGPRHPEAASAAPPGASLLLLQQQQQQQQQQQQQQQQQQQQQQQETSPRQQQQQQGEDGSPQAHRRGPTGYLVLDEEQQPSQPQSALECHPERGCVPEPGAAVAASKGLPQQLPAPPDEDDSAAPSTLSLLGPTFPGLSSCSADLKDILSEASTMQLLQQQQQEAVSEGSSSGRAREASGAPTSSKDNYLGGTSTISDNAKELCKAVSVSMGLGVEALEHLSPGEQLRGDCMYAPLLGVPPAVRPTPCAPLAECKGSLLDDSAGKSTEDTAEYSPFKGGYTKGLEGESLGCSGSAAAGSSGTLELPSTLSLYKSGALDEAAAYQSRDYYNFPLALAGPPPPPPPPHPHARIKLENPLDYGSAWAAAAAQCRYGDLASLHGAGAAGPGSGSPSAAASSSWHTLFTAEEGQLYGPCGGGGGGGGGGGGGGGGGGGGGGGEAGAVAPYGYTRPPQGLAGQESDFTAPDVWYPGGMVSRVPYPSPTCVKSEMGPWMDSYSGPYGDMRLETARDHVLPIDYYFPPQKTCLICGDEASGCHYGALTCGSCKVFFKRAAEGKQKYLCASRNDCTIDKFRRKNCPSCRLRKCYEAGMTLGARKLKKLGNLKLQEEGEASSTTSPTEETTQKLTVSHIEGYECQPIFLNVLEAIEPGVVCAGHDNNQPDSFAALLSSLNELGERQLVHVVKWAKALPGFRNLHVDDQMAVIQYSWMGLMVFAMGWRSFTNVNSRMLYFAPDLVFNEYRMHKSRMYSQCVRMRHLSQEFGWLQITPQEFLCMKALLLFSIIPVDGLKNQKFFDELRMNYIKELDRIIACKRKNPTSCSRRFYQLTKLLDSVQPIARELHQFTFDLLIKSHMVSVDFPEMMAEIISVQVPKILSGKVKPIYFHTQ

Assay [17] has the same target. Put plainly: qHTS assay to identify small molecule agonists of the androgen receptor (AR) signaling pathway (AID 743036; active means well fitted activation curve with a large enough effect in the signal ratio in the repeat runs, with a control signal flat, not every such curve was filed as active; the % refers to the signal ratio). In short, it runs like this:
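Agonist activity was scored by beta-lactamase reporter fluorescence in stably transfected HEK293 cells exposed to compounds for 16 h at 37C and 5% CO2. Substrate loading took 2 h at room temperature.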

Assay [18] has the same target. Briefly: qHTS assay to identify small molecule agonists of the androgen receptor (AR) signaling pathway using the MDA cell line (AID 743040; further: nearly all actives have a fitted effect of over 20% in size). A digest of the protocol:
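Testing was done with the MDA-kb2 AR-luc line, a human breast carcinoma stably transfected with MMTV-luciferase containing AR and GR response elements. Cells were exposed 16 h at 37C before ONE-Glo luminescence detection.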

Assay [19] is described as follows: qHTS assay to identify small molecule antagonists of the androgen receptor (AR) signaling pathway using the MDA cell line - cell viability counter screen (AID 743041; further: nearly all actives have a fitted effect of over 45% in size). A digest of the protocol: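 Compound exposure lasted 16 h at 37C in MDA-kb2 AR-luc cells stimulated with R1881. Protease-based CellTiter-Fluor reagent was applied for the final 30 min and fluorescence measured.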

For assay [20], the target named is Androgen receptor (Homo sapiens) (UniProt P10275). Briefly: qHTS assay to identify small molecule antagonists of the androgen receptor (AR) signaling pathway using the MDA cell line (AID 743042; further: nearly all actives have a fitted effect of over 55% in size). In short, it runs like this: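 MDA-kb2 breast carcinoma cells carrying MMTV-luciferase (AR/GR responsive) were co-treated with compounds and the agonist R1881 for 16 h at 37C. Inhibition read as ONE-Glo luminescence; CellTiter-Fluor fluorescence measured in parallel for cytotoxicity.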

Several values for one entry are separate records, joined by “and”; a condition that tells them apart may be missing. Identical values can stand only once. Inconclusive results are not listed. Some structures have more than one record in an assay (separate samples or runs), and their calls can disagree. Activity calls are given as the source filed them. Unless noted, the call rests on the fitted dose curve; in most records, active means well fitted curve in the direction sought with a large enough effect in the repeat runs; inconclusive means weak or mixed curves; inactive means no such curve, though single readings can be large; an effect the other way counts as inactive or inconclusive.

Sequence of Glucocorticoid receptor (Homo sapiens) (P04150 whole entry, looked up): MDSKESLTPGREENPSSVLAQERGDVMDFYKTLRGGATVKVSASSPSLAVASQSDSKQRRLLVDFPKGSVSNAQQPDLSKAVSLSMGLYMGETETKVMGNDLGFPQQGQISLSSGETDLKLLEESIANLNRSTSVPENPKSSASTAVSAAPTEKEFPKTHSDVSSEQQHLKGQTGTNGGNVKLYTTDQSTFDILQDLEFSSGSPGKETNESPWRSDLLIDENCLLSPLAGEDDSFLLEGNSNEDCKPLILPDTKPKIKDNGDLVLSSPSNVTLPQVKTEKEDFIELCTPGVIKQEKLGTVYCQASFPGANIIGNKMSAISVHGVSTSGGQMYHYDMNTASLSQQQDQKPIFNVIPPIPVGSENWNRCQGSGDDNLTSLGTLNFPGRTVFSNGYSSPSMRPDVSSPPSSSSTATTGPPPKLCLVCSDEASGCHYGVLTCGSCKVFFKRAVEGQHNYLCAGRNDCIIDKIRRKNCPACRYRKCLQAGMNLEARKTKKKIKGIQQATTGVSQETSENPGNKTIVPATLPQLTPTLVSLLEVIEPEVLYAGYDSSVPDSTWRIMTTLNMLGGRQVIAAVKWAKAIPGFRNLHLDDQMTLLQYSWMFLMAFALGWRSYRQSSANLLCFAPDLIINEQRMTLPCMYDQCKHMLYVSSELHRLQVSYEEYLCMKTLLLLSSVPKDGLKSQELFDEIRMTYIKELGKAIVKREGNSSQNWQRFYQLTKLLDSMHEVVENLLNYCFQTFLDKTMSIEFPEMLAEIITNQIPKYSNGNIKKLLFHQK

Take `O=C(/C=C/C=C/c1ccc2c(c1)OCO2)N1CCCCC1`: the Potency result in [1], in [3], in assay [4], in assay [5], in assay [7] and in assay [9] was “inactive” throughout. In assay [12], the Potency entry was “inactive”. For the same compound, the compound was classed as inactive in assay [2], in [6] and in assay [8]. The Potency in assay [10] and in assay [11] was 61.3 µM (active) throughout.
With `Cc1c(OCC(F)(F)F)ccnc1CS(=O)c1nc2ccccc2[nH]1` (stereo unspecified), the Potency entry in assay [1], in assay [3], in assay [4], in [5], in assay [7] and in assay [13] was “inactive” each time. The Potency result in assay [14], in assay [15] and in assay [12] was “inactive” in each case. Moreover, the compound was called inactive in assay [2] and in assay [6]. Besides, the Potency result in assay [10] was “inactive and 54.5 µM (active)”.
With `OCCO`, the Potency entry in assay [1], in assay [3], in [4], in [5], in [7] and in assay [15] was “inactive” in each case. Also, the Potency entry in assay [10], in [11], in [12], in assay [16], in assay [18] and in assay [19] was “inactive” throughout. Besides, the Potency result in assay [20] was “inactive”. For the same compound, the result in assay [2], in assay [6], in assay [8] and in [17] was inactive.
As for `CC(=O)C1(C)CC2=C(CCCC2(C)C)CC1C` (stereo unspecified), the Potency entry in assay [1], in [3], in assay [4], in [5], in [7] and in [13] was “inactive” each time. Moreover, the Potency result in [14], in [9], in assay [15], in assay [10], in assay [12] and in assay [16] was “inactive” in each case. Further, the Potency result in [18], in [19] and in assay [20] was “inactive” throughout. Further, the outcome in [2], in assay [6] and in [17] was inactive. Besides, the Potency result in assay [11] is “inactive and 54.5 µM (active)”.
In the case of `CCCCOCCOCCO`, the Potency entry in [1], in assay [3], in assay [4], in assay [5], in assay [7] and in assay [13] was “inactive” in each case. Besides, the Potency result in assay [14], in [9], in assay [15], in [10], in [11] and in assay [12] was “inactive” each time. Also, the call in [2] and in assay [6] was inactive.
With `O=C1c2cccc(O)c2C(=O)c2c(O)cccc21`, the Potency entry in [1], in [3], in [4], in assay [5], in assay [7] and in [9] was “inactive” throughout. The Potency result in assay [15], in assay [10], in assay [11], in [12] and in assay [19] was “inactive” throughout. Moreover, the compound was called inactive in [2] and in assay [6].
Regarding `CC(=O)O[C@]1(C(C)=O)CC[C@H]2[C@@H]3C=C(Cl)C4=CC(=O)[C@@H]5C[C@@H]5[C@]4(C)[C@H]3CC[C@@]21C`, the Potency result in [1], in [3], in assay [4], in assay [5] and in assay [7] was “inactive” in each case. In addition, the compound was classed as inactive in assay [2] and in assay [6]. The Potency in assay [15] was 13.3 µM (active) and 12.2 µM (active) and 19.3 µM (active); in assay [10], 21.1 µM (active) and 4.85 µM (active) and 15.4 µM (active); in [11] it was 23.7 µM (active) and 7.69 µM (active) and 21.7 µM (active); in assay [12], “inactive and 19.5 µM (active)”.
Turning to `CN(C)C(=N)N=C(N)N`, the Potency entry in assay [1], in assay [3], in [4], in assay [5], in assay [7] and in [14] was “inactive” each time. The Potency result in assay [9], in [12] and in [19] was “inactive” in each case. Further, the outcome in assay [2] and in [6] was inactive. For the same compound, the Potency in assay [13] is 2.56 µM (active) and inactive.
As for `Oc1ccc(O)cc1`, the Potency result in assay [1], in assay [3], in assay [4], in [5], in assay [7] and in [13] was “inactive” in each case. Moreover, the Potency entry in assay [12] and in [19] was “inactive” in each case. For the same compound, the outcome in [2] and in assay [6] was inactive. The Potency in assay [15] is 23.7 µM (active) and 9.63 µM (active) and 61.1 µM (active); in assay [10], 18.8 µM (active) and 24.2 µM (active) and 48.6 µM (active); in assay [11], 26.6 µM (active) and 13.6 µM (active) and 54.5 µM (active).
As for `c1ccc(Nc2ccccc2)cc1`, the Potency result in assay [1], in assay [3], in assay [4], in assay [5], in [7] and in [11] was “inactive” throughout. The Potency result in assay [12] and in assay [19] was “inactive” throughout. Also, the compound was classed as inactive in assay [2], in [6] and in [8]. Moreover, the Potency in assay [15] was 61.1 µM (active).
For the compound `Nc1ccccc1N`, the Potency result in assay [1], in [3], in [4], in assay [5], in assay [13] and in assay [12] was “inactive” in each case. Moreover, the Potency entry in assay [19] was “inactive”. For the same compound, the outcome in assay [2], in [6] and in assay [8] was inactive. Also, the Potency in [15] is 3.86 µM (active); in assay [10], 31.4 µM (active) and 10.3 µM (active); in [11], 62.6 µM (active) and 9.15 µM (active).
As to `O=C(c1ccccc1)c1ccc(O)cc1O`, the Potency result in [1], in assay [3], in [4], in [5], in assay [7] and in assay [13] was “inactive” each time. Moreover, the Potency result in [14], in assay [15], in assay [10], in assay [12] and in assay [19] was “inactive” throughout. Besides, the call in assay [2] and in [6] was inactive.
Regarding `C=C(C)C1CC=C(C)CC1` (stereo unspecified), the Potency result in [1], in assay [3], in [4], in assay [5], in [7] and in assay [15] was “inactive” in each case. The Potency entry in [10], in assay [11] and in assay [12] was “inactive” throughout. Also, the outcome in [2] and in assay [6] was inactive.
For `CN1C(C(=O)Nc2ccccn2)=C(O)c2ccccc2S1(=O)=O`, the Potency result in assay [1], in [3], in assay [4], in [5], in [7] and in assay [13] was “inactive” throughout. In addition, the Potency result in assay [14], in assay [15], in assay [10], in assay [11], in [12] and in [19] was “inactive” in each case. For the same compound, the result in assay [2] and in assay [6] was inactive.

(Values after PubChem BioAssay (Tox21).)
